Active and inactive are the calls of the source. The calls were made as follows: active = hit-call score of the fitted dose curve at least 0.9, where 1 is the maximum; inactive = score below 0.9.

We go through three compounds from PubChem BioAssay (EPA / NIEHS).

Holding throughout (settings): mRNA level, 48 h; actives raise or lower the signal
Read-out in test [1]: JUN Transcription Factor, JUN (gene 3725)
Put plainly: LTEA_HepaRG_JUN: Life Technologies and Expression Analysis (LTEA) Assay for JUN Transcription Factor using HepaRG (AID 2283513). In short, it runs like this: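 Differentiated HepaRG cells were exposed to chemicals for 48 h in serum-free induction medium, 8 concentrations from 100 uM in half-log steps, 0.5% DMSO vehicle, in duplicate. JUN mRNA was quantified by TaqMan qRT-PCR, normalized to ACTB, GAPDH, POLR2A.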

Read-out in test [2]: Lipase C (LIPC), LIPC (gene 3990)
Put plainly: LTEA_HepaRG_LIPC: Life Technologies and Expression Analysis (LTEA) Assay for Lipase C (LIPC) using HepaRG (AID 2283514). In short, it runs like this:
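Differentiated human HepaRG cells in serum-free induction medium were exposed in duplicate for 48 h to eight concentrations (top 100 uM, half-log steps, 0.5% DMSO). LIPC mRNA was quantified by TaqMan qRT-PCR, normalized to ACTB, GAPDH and POLR2A, with bidirectional fitting versus DMSO.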

Read-out in test [3]: Lipoprotein lipase (LPL), LPL (gene 4023)
Put plainly: LTEA_HepaRG_LPL: Life Technologies and Expression Analysis (LTEA) Assay for Lipoprotein lipase (LPL) using HepaRG (AID 2283515). The method in brief:
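Differentiated human HepaRG cells in serum-free induction medium were exposed in duplicate for 48 h to eight half-log concentrations (top 100 uM) in 0.5% DMSO. LPL mRNA was quantified by TaqMan qRT-PCR, normalized to ACTB, GAPDH and POLR2A.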

Read-out in test [4]: MicroRNA 122 (MIR122), gene 406906
Put plainly: LTEA_HepaRG_MIR122: Life Technologies and Expression Analysis (LTEA) Assay for MicroRNA 122 (MIR122) using HepaRG (AID 2283516). Also: the transcript read is the microRNA miR-122. The method in brief:
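Differentiated human HepaRG cells were exposed 48 h in serum-free induction medium to eight half-log concentrations (top 100 uM, 0.5% DMSO). Transcript level was measured by TaqMan qRT-PCR, normalized to ACTB, GAPDH and POLR2A, and fitted bidirectionally versus DMSO.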

Read-out in test [5]: matrix metalloproteinase-10 (MMP10), MMP10 (gene 4319)
Put plainly: LTEA_HepaRG_MMP10: Life Technologies and Expression Analysis (LTEA) Assay for matrix metalloproteinase-10 (MMP10) using HepaRG (AID 2283517). In short, it runs like this:
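HepaRG, collagen I, ~100,000 cells/well; serum-free induction medium; 48 h exposure, duplicate, 8-pt half-log to 100 uM, 0.5% DMSO. Readout: TaqMan qRT-PCR, normalized to ACTB/GAPDH/POLR2A; bidirectional fit vs DMSO.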

Read-out in the next test: MYC, MYC (gene 4609)
Put plainly: LTEA_HepaRG_MYC: Life Technologies and Expression Analysis (LTEA) Assay for MYC using HepaRG (AID 2283518). In short, it runs like this: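 Expression changes were scored by TaqMan qRT-PCR with ACTB, GAPDH and POLR2A normalization. Cultures in serum-free induction medium received duplicate 8-point concentration series, highest 100 uM, for 48 h; DMSO (0.5%) served as baseline.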

Read-out in test [6]: matrix metalloproteinase-3 (MMP3), MMP3 (gene 4314)
Put plainly: LTEA_HepaRG_MMP3: Life Technologies and Expression Analysis (LTEA) Assay for matrix metalloproteinase-3 (MMP3) using HepaRG (AID 2283519). In short, it runs like this:
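Differentiated human HepaRG cells, plated 48 h on collagen I, were exposed in duplicate for 48 h in serum-free induction medium to eight half-log concentrations up to 100 uM in 0.5% DMSO. MMP3 mRNA was quantified by TaqMan qRT-PCR, normalised to ACTB, GAPDH and POLR2A.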

Read-out in test [7]: Paternally Expressed 10 (PEG10), PEG10 (gene 23089)
Put plainly: LTEA_HepaRG_PEG10: Life Technologies and Expression Analysis (LTEA) Assay for Paternally Expressed 10 (PEG10) using HepaRG (AID 2283520). The method in brief: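 Differentiated HepaRG cells, plated 48 h then switched to serum-free induction medium, were exposed in duplicate for 48 h to eight half-log concentrations topping at 100 uM in 0.5% DMSO. PEG10 mRNA was quantified by TaqMan qRT-PCR, normalised to ACTB, GAPDH and POLR2A.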

Read-out in test [8]: Nuclear factor NF-kappa-B p105 subunit (Homo sapiens) (UniProt P19838)
Put plainly: LTEA_HepaRG_NFKB1: Life Technologies and Expression Analysis (LTEA) Assay for Nuclear Factor Kappa B Subunit 1 (NFKB1) using HepaRG (AID 2283521).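 As to outcome: TaqMan qRT-PCR transcript normalised to ACTB GAPDH and POLR2A housekeeping genes.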 The method in brief:
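Human HepaRG cells receive eight half-log concentrations, highest 100 uM, for 48 h. NFKB1 expression is then quantified by qRT-PCR and analysed for up- or down-regulation relative to 0.5% DMSO vehicle.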

Read-out in test [9]: Protein phosphatase 2A (PPP2R4), PTPA (gene 5524)
Put plainly: LTEA_HepaRG_PPP2R4: Life Technologies and Expression Analysis (LTEA) Assay for Protein phosphatase 2A (PPP2R4) using HepaRG (AID 2283522). In short, it runs like this:
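Differentiated HepaRG cells in serum-free induction medium were exposed in duplicate for 48 h to eight concentrations, top 100 uM with half-log dilutions, in 0.5% DMSO. PPP2R4 mRNA was quantified by TaqMan qRT-PCR, normalized to ACTB, GAPDH and POLR2A.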

Read-out in test [10]: Phosphatase and tensin (PTEN), PTEN (gene 5728)
Put plainly: LTEA_HepaRG_PTEN: Life Technologies and Expression Analysis (LTEA) Assay for Phosphatase and tensin (PTEN) using HepaRG (AID 2283523). The method in brief:
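Differentiated human HepaRG cells, plated 48 h then switched to serum-free induction medium, were exposed in duplicate for 48 h to eight half-log concentrations up to 100 uM in 0.5% DMSO. PTEN mRNA measured by TaqMan qRT-PCR, normalized to ACTB/GAPDH/POLR2A, bidirectional fit versus DMSO.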

Read-out in test [11]: solute carrier (SLC22A1), SLC22A1 (gene 6580)
Put plainly: LTEA_HepaRG_SLC22A1: Life Technologies and Expression Analysis (LTEA) Assay for solute carrier (SLC22A1) using HepaRG (AID 2283524). The method in brief: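 Human HepaRG cells were plated 48 h, switched to serum-free induction medium, then exposed in duplicate for 48 h to 8-point half-log series from 100 uM in 0.5% DMSO. SLC22A1 mRNA measured by qRT-PCR, normalized to ACTB/GAPDH/POLR2A, fitted bidirectionally versus DMSO.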

Read-out in test [12]: Pyruvate Dehydrogenase Kinase 4 (PDK4), PDK4 (gene 5166)
Put plainly: LTEA_HepaRG_PDK4: Life Technologies and Expression Analysis (LTEA) Assay for Pyruvate Dehydrogenase Kinase 4 (PDK4) using HepaRG (AID 2283525). The method in brief: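 Differentiated human HepaRG cells, pre-cultured 48 h, were exposed in duplicate for 48 h in serum-free induction medium to eight half-log concentrations up to 100 uM in 0.5% DMSO. PDK4 mRNA was quantified by qRT-PCR, normalized to ACTB, GAPDH and POLR2A, bidirectional fitting versus DMSO.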

Read-out in test [13]: NAD(P)H dehydrogenase [quinone] 1 (NQO1), NQO1 (gene 1728)
Put plainly: LTEA_HepaRG_NQO1: Life Technologies and Expression Analysis (LTEA) Assay for NAD(P)H dehydrogenase [quinone] 1 (NQO1) using HepaRG (AID 2283526). In short, it runs like this: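 Differentiated HepaRG cells, plated 48 h and then switched to serum-free induction medium, were exposed in duplicate for 48 h to 8-point half-log concentrations up to 100 uM in 0.5% DMSO. mRNA measured by qRT-PCR, normalized to ACTB, GAPDH, POLR2A; bidirectional fit versus DMSO.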

Read-out in test [14]: Nuclear factor erythroid 2-related factor 2 (Homo sapiens) (UniProt Q16236)
Put plainly: LTEA_HepaRG_NFE2L2: Life Technologies and Expression Analysis (LTEA) Assay for Nuclear factor erythroid 2-related factor 2 (NFE2L2) Transcription Factor using HepaRG (AID 2283527).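 Also: TaqMan qRT-PCR transcript level normalised to ACTB GAPDH and POLR2A housekeeping genes.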 In short, it runs like this: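 Differentiated human HepaRG cells in serum-free induction medium were exposed for 48 h to eight concentrations (top 100 uM, half-log dilutions, 0.5% DMSO), in duplicate. NFE2L2 mRNA was quantified by TaqMan qRT-PCR, normalized to ACTB, GAPDH and POLR2A, with bidirectional fitting versus DMSO.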

Read-out in test [15]: succinate dehydrogenase complex iron sulfur subunit B (SDHB), SDHB (gene 6390)
Put plainly: LTEA_HepaRG_SDHB: Life Technologies and Expression Analysis (LTEA) Assay for succinate dehydrogenase complex iron sulfur subunit B (SDHB) using HepaRG (AID 2283528). The method in brief: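 A human HepaRG culture in serum-free induction medium received test chemicals for 48 h over an eight-point range capped at 100 uM. SDHB expression change was quantified by qRT-PCR.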

Read-out in test [16]: Signal transducer and activator of transcription 3 (Homo sapiens) (UniProt P40763)
Put plainly: LTEA_HepaRG_STAT3: Life Technologies and Expression Analysis (LTEA) Assay for Signal transducer and activator of transcription (STAT3) using HepaRG (AID 2283529). The method in brief:
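Differentiated human HepaRG cells in serum-free induction medium were exposed in duplicate for 48 h to eight half-log concentrations up to 100 uM in 0.5% DMSO. STAT3 mRNA was quantified by TaqMan qRT-PCR, normalized to ACTB, GAPDH and POLR2A, and fitted bidirectionally against DMSO.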

Read-out in test [17]: solute carrier (SLCO1B1), SLCO1B1 (gene 10599)
Put plainly: LTEA_HepaRG_SLCO1B1: Life Technologies and Expression Analysis (LTEA) Assay for solute carrier (SLCO1B1) using HepaRG (AID 2283530). The method in brief:
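Human HepaRG cultures treated for 48 h with an eight-concentration half-log series topping at 100 uM; SLCO1B1 measured by qRT-PCR and fitted bidirectionally relative to DMSO.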

Read-out in test [18]: Transforming Growth Factor (TGFA), TGFA (gene 7039)
Put plainly: LTEA_HepaRG_TGFA: Life Technologies and Expression Analysis (LTEA) Assay for Transforming Growth Factor (TGFA) using HepaRG (AID 2283532). In short, it runs like this:
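Differentiated human HepaRG cells, plated 48 h then switched to serum-free induction medium, were exposed in duplicate for 48 h to 8-point half-log series from 100 uM in 0.5% DMSO. TGFA mRNA measured by qRT-PCR, normalized to ACTB/GAPDH/POLR2A, bidirectional fit versus DMSO.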

Read-out in test [19]: sulfotransferase 2A1 (SULT2A1), SULT2A1 (gene 6822)
Put plainly: LTEA_HepaRG_SULT2A1: Life Technologies and Expression Analysis (LTEA) Assay for sulfotransferase 2A1 (SULT2A1) using HepaRG (AID 2283531). The method in brief:
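Gene-expression endpoint in a human liver cell line: SULT2A1 mRNA change after 48 h chemical treatment, curves fitted in both directions relative to 0.5% DMSO vehicle. Concentrations spanned eight half-log steps from 100 uM.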

Sequence of Nuclear factor NF-kappa-B p105 subunit (Homo sapiens) (P19838 whole entry, looked up): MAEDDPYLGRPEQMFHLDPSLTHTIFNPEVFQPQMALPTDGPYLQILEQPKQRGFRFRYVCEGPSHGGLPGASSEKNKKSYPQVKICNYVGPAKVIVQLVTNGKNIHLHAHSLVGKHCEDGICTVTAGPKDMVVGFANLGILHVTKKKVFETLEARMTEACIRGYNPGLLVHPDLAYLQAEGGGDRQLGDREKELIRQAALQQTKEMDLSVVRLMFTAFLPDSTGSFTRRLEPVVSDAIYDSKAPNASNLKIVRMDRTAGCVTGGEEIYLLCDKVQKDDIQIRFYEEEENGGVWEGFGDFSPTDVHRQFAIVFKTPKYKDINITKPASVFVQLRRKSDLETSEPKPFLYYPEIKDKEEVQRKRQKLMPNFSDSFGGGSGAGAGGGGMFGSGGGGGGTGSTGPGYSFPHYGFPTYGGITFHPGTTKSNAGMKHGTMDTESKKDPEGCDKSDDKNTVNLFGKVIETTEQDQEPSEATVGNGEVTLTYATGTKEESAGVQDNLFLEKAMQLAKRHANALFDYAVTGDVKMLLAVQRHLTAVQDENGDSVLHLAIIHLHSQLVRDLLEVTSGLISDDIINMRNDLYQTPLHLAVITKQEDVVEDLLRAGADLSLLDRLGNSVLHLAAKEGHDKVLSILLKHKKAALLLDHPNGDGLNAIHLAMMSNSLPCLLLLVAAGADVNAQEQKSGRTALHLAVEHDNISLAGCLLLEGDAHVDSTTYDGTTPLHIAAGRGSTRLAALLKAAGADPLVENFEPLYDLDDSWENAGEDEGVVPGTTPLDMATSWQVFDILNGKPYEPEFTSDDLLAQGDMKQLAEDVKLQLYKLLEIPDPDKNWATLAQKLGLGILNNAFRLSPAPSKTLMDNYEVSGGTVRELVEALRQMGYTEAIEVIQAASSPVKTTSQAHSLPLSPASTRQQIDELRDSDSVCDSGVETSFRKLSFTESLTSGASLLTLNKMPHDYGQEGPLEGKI
Sequence of Nuclear factor erythroid 2-related factor 2 (Homo sapiens) (Q16236 whole entry, looked up): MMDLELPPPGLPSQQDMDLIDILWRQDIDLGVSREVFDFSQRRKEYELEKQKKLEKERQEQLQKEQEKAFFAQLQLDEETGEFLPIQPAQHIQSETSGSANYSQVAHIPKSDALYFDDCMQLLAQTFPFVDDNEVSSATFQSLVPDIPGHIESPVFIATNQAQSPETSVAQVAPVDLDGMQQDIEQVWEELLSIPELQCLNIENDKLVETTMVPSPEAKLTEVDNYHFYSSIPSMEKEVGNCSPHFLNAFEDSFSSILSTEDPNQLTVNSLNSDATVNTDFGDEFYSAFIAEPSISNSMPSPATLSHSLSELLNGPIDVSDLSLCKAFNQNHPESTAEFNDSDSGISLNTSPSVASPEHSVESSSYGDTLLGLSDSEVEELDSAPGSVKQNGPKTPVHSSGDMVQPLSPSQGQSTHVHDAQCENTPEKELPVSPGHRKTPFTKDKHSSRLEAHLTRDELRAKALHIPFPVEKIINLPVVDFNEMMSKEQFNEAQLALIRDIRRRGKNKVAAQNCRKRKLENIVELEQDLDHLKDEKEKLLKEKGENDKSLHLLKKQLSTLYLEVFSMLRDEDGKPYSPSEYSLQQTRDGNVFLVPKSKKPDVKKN
Sequence of Signal transducer and activator of transcription 3 (Homo sapiens) (P40763 whole entry, looked up): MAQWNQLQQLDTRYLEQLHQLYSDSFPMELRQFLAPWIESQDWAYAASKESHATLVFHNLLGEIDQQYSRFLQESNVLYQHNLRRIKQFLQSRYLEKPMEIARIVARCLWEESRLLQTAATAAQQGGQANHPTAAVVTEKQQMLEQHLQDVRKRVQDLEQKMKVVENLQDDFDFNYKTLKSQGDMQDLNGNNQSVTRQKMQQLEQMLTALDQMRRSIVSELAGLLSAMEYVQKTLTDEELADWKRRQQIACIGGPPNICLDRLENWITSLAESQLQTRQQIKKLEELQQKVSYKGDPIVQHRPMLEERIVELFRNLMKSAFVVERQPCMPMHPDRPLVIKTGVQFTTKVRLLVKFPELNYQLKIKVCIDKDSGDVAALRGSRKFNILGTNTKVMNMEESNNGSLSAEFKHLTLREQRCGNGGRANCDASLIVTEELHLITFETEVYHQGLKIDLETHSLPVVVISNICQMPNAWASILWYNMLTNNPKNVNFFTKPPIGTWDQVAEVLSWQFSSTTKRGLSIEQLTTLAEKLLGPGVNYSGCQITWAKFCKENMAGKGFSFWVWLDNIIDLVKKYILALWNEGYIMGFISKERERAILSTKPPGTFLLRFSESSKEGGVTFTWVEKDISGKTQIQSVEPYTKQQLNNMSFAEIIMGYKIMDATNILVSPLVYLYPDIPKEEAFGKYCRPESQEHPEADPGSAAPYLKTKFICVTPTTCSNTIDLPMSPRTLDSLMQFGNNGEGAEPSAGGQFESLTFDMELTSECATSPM

Turning to `O=c1[nH]c2ccc(S(=O)CCN3CCC(Cc4ccc(F)cc4)CC3)cc2o1` (configuration not stated), the compound was called inactive in test [1], in test [4], in test [5], in test [6], in test [8] and in [9]. The call in test [10], in [13], in test [14], in test [16], in test [17] and in test [18] was inactive. Moreover, the AC50 is 82 µM (active) in test [2]; 59.5 µM (active) in test [3]; 17.3 µM (active) with MYC, MYC (gene 4609); 50 µM (active) in test [7]; 67.2 µM (active) in [11]; 14.7 µM (active) in test [12]. Moreover, the AC50 in test [15] was 50 µM (active).

`CCCN(C1CCN(C(=O)C2CCNCC2)CC1)[C@@H]1CCc2ccc(OC)cc2C1`: the call in test [1], in test [3], in test [5], in test [6], in test [9] and in test [10] was inactive. Further, the compound was called inactive in test [12], in [13], in [14], in test [15] and in test [18]. Moreover, the AC50 in test [2] is 69.6 µM (active); in test [4] it was 80 µM (active); with MYC, MYC (gene 4609), 89.5 µM (active); in [7], 60.2 µM (active); in [8] it was 0.304 µM (active); in test [11] it was 83 µM (active). The figures for the AC50 in test [16] and in [17] were 0.256 µM (active) and 79.4 µM (active), respectively.

Consider `CC[C@H](C)C(=O)O[C@H]1C[C@@H](C)C=C2C=C[C@H](C)[C@H](CC[C@@H]3C[C@@H](O)CC(=O)O3)[C@H]21`, for which the outcome in [1] was “inactive”; in test [2], “inactive”; in test [3], “inactive”; in test [4] it was “inactive”; in [5] it was “inactive”; with MYC, MYC (gene 4609), “inactive”. Also, the result in [7], in test [8], in [9], in [10], in test [11] and in [13] was inactive. Also, the compound was classed as inactive in test [14], in test [15], in test [16], in test [17], in [19] and in [18]. The AC50 in test [12] was 16.9 µM (active).

In general, AC50 refers to the concentration at which the activity in the assay is half-maximal.
